# Data reported in the supplement of paper PMC10849652.
# Targets with a hit are over-represented here; the source holds about 7,900 in all. About 0.6% of all pairs of compound and target were hits. A number with no mark means an inactive call.
# Tests used:
# Assay in all cases: log2 fold change, soluble protein after heating vs DMSO (PISA); higher = thermal stabilisation; K562 cells, 10 uM, 30 min; active = over 0.2 and 3.5 SD of the protein, either way, in both replicates (recomputed)
# [1] = compound: CC[C@@H]1C(=O)N(C)c2cnc(Nc3ccc(C(=O)NC4CCN(C)CC4)cc3OC)nc2N1C1CCCC1
# Summary of the method: (§1)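 Soluble protein was quantified by TMTpro 16plex LC-MS/MS after channel sums were equalised. It was obtained as the supernatant after 21,000xg for 90 min from pooled aliquots of K562 cells (2×10^6 cells/mL, 10 μM compound, 30 min) heated for 3 min across 48°C-58°C and extracted in PBS with 0.5% NP-40 at 4°C. Thermal stability values are relative to control samples and come from duplicates. They are given as log2 fold changes.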
# [2] = compound: CC[C@@H]1C(=O)N(C)c2cnc(Nc3ccc(C(=O)N[C@H]4CC[C@H](N5CCN(CC6CC6)CC5)CC4)cc3OC)nc2N1C(C)C [volasertib]
# Summary of the method: as §1
# [3] = compound: CC[C@H](C)N1C=C(C2=C(C=C(C=C21)C3=CN=C(C=C3)N4CCNCC4)C(=O)NCC5=C(C=C(NC5=O)C)C)C
# Summary of the method: as §1
# [4] = compound: CC[C@H](C)[C@@H](C(=O)N[C@@H]([C@@H](C)O)C(=O)N[C@@H](CC(C)C)C(=O)[C@]1(CO1)C)NC(=O)[C@H]([C@@H](C)CC)N(C)C(=O)C [epoxomicin]
# Summary of the method: as §1
# [5] = compound: CCn1c(C(=O)N(C2CC2)C2CC2)cc2c3c(ncn3C)c(Nc3cc(C)n(C)n3)nc21
# Summary of the method: as §1
# [6] = compound: CCn1cc(-c2ccnc3[nH]c(-c4cccc(CN(C)C)c4)cc23)c(-c2ccc(NC(=O)N(C)C)cc2)n1
# Summary of the method: as §1
# [7] = compound: CN(C)CC(=O)Nc1ccc2[nH]c(=O)c3ccccc3c2c1
# Summary of the method: as §1
# [8] = compound: CN(CCOC1=CC=C(C=C1)C[C@H]2C(=O)NC(=O)S2)C3=CC=CC=N3 (racemic) [rosiglitazone]
# Summary of the method: as §1
# [9] = compound: CN1C2=C(C3=C1C(=O)N(N=C3)CC4=CC(=CC=C4)N)SC(=C2)S(=O)C
# Summary of the method: as §1
# [10] = compound: CN1CCC(CNc2ccc3ncc(-c4cccc(OC(F)(F)F)c4)n3n2)CC1
# Summary of the method: as §1
# [11] = compound: CN1CCN(CCOc2cc(OC3CCOCC3)c3c(Nc4c(Cl)ccc5c4OCO5)ncnc3c2)CC1 [saracatinib]
# Summary of the method: as §1
# [12] = compound: CN1CCN(c2nc(C3=C(c4c[nH]c5ccccc45)C(=O)NC3=O)c3ccccc3n2)CC1 [sotrastaurin]
# Summary of the method: as §1
# [13] = compound: CN1CC[C@H](c2c(O)cc(O)c3c(=O)cc(-c4ccccc4Cl)oc23)[C@H](O)C1 [alvocidib]
# Summary of the method: as §1
# [14] = compound: CN1CCc2c(c3ccccc3n2Cc2ccc(C(=O)NO)cc2)C1 [Tubastatin A]
# Summary of the method: as §1
# [15] = compound: CNC(=O)C1=CC=CC=C1NC2=NC(=NC=C2Cl)NC3=C(C=C(C=C3)N4CCOCC4)OC
# Summary of the method: as §1
# [16] = compound: CNC(=O)c1ccc(Nc2ncc(C(F)(F)F)c(NCc3nccnc3N(C)S(C)(=O)=O)n2)cc1 [defactinib]
# Summary of the method: as §1
# [17] = compound: CNCc1ccc(-c2[nH]c3cc(F)cc4c3c2CCNC4=O)cc1 [rucaparib]
# Summary of the method: as §1
# [18] = compound: CNc1nc(-c2ccc3c(N)n[nH]c3c2)cc(N2C[C@@H](C(=O)NC3CCCCC3)CC[C@H]2C)n1
# Summary of the method: as §1
# [19] = compound: COC(=O)N[C@@H](C)CNc1nccc(-c2cn(C(C)C)nc2-c2cc(Cl)cc(NS(C)(=O)=O)c2F)n1 [encorafenib]
# Summary of the method: as §1
# [20] = compound: COC(=O)[C@H](CCSC)NC(=O)C1=C(C=C(C=C1)NC[C@H](CS)N)C2=CC=CC=C2
# Summary of the method: as §1
# UniProt Q96SZ6, sequence (Q96SZ6 whole entry, looked up): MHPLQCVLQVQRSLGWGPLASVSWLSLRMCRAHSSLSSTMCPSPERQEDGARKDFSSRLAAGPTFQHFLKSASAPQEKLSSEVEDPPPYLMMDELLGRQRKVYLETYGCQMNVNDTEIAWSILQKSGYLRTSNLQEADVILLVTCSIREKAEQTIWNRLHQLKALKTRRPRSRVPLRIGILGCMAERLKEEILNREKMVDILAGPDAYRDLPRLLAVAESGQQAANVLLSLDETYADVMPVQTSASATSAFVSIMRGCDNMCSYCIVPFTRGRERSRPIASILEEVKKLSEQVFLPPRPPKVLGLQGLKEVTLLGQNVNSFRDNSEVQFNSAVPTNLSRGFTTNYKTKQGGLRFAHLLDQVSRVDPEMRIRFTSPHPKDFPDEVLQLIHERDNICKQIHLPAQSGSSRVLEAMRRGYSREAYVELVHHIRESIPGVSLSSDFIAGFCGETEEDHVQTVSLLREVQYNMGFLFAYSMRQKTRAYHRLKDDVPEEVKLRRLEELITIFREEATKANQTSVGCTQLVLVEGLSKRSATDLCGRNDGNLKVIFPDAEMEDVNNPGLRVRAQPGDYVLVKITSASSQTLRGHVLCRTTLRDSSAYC
# UniProt O75208, sequence (O75208 whole entry, looked up): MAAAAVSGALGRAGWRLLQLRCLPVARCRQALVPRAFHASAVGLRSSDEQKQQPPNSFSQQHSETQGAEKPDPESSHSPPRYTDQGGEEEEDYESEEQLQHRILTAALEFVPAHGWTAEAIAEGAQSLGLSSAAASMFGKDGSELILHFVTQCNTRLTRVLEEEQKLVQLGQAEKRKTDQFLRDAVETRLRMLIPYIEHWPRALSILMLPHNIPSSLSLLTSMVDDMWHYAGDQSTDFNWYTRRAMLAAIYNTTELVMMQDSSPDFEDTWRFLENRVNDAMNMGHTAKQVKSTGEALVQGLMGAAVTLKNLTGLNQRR
# UniProt Q9P031, sequence (Q9P031 whole entry, looked up): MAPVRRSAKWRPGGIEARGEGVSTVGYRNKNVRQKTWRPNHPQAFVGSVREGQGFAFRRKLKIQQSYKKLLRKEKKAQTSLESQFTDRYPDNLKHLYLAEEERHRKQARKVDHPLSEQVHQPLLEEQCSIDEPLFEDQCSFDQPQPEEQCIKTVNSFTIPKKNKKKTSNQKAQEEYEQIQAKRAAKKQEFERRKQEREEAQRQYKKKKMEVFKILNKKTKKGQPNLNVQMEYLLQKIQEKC
# UniProt P00915, sequence (P00915 whole entry, looked up): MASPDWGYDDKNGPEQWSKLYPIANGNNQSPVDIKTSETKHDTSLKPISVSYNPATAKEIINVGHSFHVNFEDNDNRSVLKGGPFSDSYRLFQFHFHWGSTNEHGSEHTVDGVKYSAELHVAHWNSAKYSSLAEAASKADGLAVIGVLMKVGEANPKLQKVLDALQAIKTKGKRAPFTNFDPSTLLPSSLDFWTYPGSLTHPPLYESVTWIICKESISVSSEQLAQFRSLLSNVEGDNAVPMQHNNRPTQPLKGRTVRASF
# UniProt P19784, sequence (P19784 whole entry, looked up): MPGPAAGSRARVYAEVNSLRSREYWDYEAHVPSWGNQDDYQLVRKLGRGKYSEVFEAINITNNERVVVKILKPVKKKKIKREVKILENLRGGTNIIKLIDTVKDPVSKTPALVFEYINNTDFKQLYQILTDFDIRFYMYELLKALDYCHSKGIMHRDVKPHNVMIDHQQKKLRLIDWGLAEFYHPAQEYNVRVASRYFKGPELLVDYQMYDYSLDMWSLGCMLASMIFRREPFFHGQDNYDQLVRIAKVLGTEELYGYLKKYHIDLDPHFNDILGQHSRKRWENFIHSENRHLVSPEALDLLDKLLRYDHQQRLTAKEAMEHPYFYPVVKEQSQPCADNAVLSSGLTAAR
# UniProt Q96GQ5, sequence (Q96GQ5 whole entry, looked up): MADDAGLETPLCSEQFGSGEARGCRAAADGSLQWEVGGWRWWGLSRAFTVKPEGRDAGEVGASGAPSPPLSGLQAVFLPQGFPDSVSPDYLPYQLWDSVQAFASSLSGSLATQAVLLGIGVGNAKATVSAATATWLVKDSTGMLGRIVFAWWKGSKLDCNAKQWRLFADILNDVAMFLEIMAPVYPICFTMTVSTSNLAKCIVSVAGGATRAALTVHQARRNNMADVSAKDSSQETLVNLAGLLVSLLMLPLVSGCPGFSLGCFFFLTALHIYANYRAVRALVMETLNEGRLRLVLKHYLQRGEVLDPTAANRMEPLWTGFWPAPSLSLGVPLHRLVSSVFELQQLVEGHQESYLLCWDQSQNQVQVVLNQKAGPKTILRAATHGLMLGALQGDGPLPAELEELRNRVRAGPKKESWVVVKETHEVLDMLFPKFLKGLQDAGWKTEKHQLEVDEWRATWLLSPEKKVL
# UniProt Q16630, sequence (Q16630 whole entry, looked up): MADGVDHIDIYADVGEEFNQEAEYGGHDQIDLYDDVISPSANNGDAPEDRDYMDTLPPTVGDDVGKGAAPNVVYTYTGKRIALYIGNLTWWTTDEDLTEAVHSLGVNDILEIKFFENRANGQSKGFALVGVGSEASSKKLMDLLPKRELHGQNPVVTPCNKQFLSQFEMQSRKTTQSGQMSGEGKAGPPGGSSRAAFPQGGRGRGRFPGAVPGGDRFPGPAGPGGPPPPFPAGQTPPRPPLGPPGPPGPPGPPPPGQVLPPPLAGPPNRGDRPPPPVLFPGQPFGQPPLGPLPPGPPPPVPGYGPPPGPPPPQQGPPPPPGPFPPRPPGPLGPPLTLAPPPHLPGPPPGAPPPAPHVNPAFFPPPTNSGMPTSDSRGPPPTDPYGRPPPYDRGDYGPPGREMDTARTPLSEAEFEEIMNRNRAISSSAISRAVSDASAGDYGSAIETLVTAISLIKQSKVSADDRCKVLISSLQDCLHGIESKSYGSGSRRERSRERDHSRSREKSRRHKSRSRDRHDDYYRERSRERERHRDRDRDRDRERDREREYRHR
# UniProt P51790, sequence (P51790 whole entry, looked up): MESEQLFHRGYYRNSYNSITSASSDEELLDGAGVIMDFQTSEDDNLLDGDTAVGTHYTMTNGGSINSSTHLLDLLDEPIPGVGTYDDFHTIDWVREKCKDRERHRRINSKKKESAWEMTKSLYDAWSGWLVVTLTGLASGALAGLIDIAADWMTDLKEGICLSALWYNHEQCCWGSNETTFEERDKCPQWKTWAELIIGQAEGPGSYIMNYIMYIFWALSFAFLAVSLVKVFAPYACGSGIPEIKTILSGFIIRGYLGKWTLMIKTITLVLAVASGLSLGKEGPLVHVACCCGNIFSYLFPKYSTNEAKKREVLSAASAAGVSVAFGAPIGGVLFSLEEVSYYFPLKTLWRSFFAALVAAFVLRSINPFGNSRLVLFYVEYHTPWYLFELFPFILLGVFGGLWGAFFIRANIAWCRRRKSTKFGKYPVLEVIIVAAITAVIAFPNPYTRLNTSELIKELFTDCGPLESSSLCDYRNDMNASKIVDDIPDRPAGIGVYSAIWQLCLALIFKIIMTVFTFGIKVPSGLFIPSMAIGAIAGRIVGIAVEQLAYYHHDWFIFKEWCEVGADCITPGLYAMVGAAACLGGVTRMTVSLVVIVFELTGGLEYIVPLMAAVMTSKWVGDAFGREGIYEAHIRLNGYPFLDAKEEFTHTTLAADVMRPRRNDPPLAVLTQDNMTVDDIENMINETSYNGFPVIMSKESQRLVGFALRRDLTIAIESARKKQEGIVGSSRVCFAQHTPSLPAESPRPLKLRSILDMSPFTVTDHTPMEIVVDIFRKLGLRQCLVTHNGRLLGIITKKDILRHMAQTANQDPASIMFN
# UniProt Q86X83, sequence (Q86X83 whole entry, looked up): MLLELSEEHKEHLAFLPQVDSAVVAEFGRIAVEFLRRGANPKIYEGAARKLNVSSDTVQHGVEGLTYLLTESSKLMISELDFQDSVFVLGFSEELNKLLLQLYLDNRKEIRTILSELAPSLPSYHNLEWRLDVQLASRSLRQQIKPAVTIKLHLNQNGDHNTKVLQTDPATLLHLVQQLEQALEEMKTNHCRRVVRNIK
# UniProt P41208, sequence (P41208 whole entry, looked up): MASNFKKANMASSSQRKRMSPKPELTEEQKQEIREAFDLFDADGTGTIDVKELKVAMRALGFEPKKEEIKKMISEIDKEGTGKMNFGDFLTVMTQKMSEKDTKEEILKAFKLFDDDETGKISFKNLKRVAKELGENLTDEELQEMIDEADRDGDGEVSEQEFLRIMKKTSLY
# UniProt P35790, sequence (P35790 whole entry, looked up): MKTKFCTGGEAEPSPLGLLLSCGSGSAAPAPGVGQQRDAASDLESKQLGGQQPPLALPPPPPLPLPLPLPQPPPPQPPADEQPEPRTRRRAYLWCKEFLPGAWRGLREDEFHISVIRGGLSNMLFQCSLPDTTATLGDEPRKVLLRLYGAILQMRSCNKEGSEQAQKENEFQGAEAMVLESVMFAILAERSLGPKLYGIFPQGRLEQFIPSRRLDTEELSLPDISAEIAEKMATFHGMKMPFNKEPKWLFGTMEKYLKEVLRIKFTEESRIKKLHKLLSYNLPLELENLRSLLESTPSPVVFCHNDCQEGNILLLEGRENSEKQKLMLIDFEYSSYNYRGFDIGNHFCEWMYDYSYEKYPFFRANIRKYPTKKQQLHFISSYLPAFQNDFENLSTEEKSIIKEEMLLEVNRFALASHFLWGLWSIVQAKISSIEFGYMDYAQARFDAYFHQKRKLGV
# UniProt O75794, sequence (O75794 whole entry, looked up): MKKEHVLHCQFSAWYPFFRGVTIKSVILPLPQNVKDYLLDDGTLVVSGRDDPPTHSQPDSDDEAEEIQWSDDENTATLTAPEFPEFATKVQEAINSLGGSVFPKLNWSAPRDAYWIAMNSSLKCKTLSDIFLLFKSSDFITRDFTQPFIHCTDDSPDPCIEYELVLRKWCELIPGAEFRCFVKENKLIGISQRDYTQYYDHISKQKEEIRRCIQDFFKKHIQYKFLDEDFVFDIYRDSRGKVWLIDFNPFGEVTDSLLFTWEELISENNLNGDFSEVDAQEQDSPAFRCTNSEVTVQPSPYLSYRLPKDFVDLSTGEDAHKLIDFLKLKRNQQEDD
Target,log2 fold change [1],log2 fold change [2],log2 fold change [3],log2 fold change [4],log2 fold change [5],log2 fold change [6],log2 fold change [7],log2 fold change [8],log2 fold change [9],log2 fold change [10],log2 fold change [11],log2 fold change [12],log2 fold change [13],log2 fold change [14],log2 fold change [15],log2 fold change [16],log2 fold change [17],log2 fold change [18],log2 fold change [19],log2 fold change [20]
CETN2 (UniProt P41208),0.149,0.159,-0.006,-0.074,0.074,0.065,-0.058,-0.01,-0.018,0.037,0.095,0.077,-0.013,-0.128,-0.03,-0.054,0.031,0.058,-0.079,0.06
CA1 (UniProt P00915),0,-0.02,0.01,0.016,0.003,0.042,-0.002,0.045,-0.034,0.134,0.014,-0.001,-0.095,-0.013,0.009,-0.057,-0.036,-0.016,-0.002,0.004
CCDC59 (UniProt Q9P031),0.065,0.186,-0.006,-0.067,-0.013,0.088,-0.08,-0.064,0.394,0.176,-0.222,0.023,0.267,0.127,0.007,0.309,0.029,0.05,0.026,-0.015
COQ9 (UniProt O75208),-0.04,-0.05,0.001,-0.041,-0.022,0.002,0.018,0.025,-0.057,-0.135,-0.009,-0.052,-0.041,-0.045,-0.047,-0.045,0.001,0.042,-0.013,-0.016
CHD3 isoform 3 (UniProt Q12873),-0.093,-0.757 (active),0.149,0.017,-0.042,0.067,0.126,0.048,0.099,-0.144,-0.067,-0.312,-0.12,0.096,-0.029,-0.253,0.134,-0.024,0.136,-0.087
CPSF6 isoform 2 (UniProt Q16630),0.016,0.02,0.016,-0.014,-0.037,-0.036,-0.062,0.008,0.004,-0.014,-0.014,0.031,-0.128,0.015,-0.217,-0.009,0.016,0.008,-0.043,0.007
CDK5RAP1 (UniProt Q96SZ6),-0.119,-0.064,0.071,0.033,0.001,-0.086,-0.006,0.036,-0.074,-0.254 (active),0.192,0.072,-0.077,-0.238 (active),0.044,0.022,0.035,0.057,0.053,-0.048
CHKA (UniProt P35790),0.22,0.161,-0.077,0.127,-0.001,0.203,0.043,0.044,-0.082,0.187,0.028,0.107,0.064,0.148,-0.033,0.006,0.046,-0.027,-0.107,0.056
CES2 isoform 4 (UniProt O00748),0.033,0.108,0.1,-0.168,0.187,-0.012,-0.02,0.023,0.034,0.054,0.04,0.196,0.065,0.115,0.247,-0.164,0.3,0.218,-0.145,0.044
C16orf58 (UniProt Q96GQ5),-0.055,-0.013,-0.005,0.029,0.015,-0.018,0.006,0.039,-0.037,-0.086,0.042,0.04,-0.032,-0.003,-0.005,-0.031,-0.012,-0.063,0.051,-0.02
CCAR1 (UniProt Q8IX12),0.079,0.149,0.063,0.008,-0.029,-0.219,0.018,0.046,-0.039,-0.319 (active),-0.038,-0.027,-0.17,-0.001,-0.039,-0.021,0.026,0.086,-0.005,-0.033
CDC123 (UniProt O75794),0.06,-0.002,0.07,0.137,-0.012,-0.021,0.015,0.034,-0.009,-0.1,-0.039,0.073,-0.033,0.075,-0.043,0.008,-0.017,-0.041,0.052,-0.032
COMMD2 (UniProt Q86X83),-0.004,-0.264,0.07,-0.088,-0.022,-0.005,-0.108,0.134,0,-0.209,-0.17,0.043,-0.078,0.179,0.411 (active),-0.088,0.034,0.039,-0.005,0.012
CDC42BPA isoform 6 (UniProt Q5VT25),-0.021,-0.86 (active),0.053,0.001,0.002,0,0.042,0.026,0.078,-0.359,-0.093,-0.47 (active),-0.688 (active),0.022,-0.037,-0.183,0.088,-0.031,0.06,-0.064
CSNK2A2 (UniProt P19784),-0.053,-0.122,0.028,0.029,0.01,-0.043,-0.006,0.066,-0.038,-0.244 (active),0.029,0.024,-0.041,-0.042,0.214,-0.067,-0.123,-0.017,-0.039,-0.052
CLCN3 isoform 2 (UniProt P51790),-0.047,-0.113,0.026,0.003,0.018,-0.032,0.024,0.001,-0.028,-0.079,0.104,-0.002,-0.079,-0.06,-0.018,-0.009,-0.002,-0.015,-0.027,-0.014
